Source: PubChem BioAssay (The Scripps Research Institute Molecular Screening Center)
TEAD-YAP inh = TEAD-YAP interaction inhibition. HEK-TIYL cells, TEAD-Gal4/YAP UAS-luciferase luminescence. AID 1259422. inhibition, % at 9.12 µM. actives 1.4% (n = 640,000); in the data active = inhibition above about 32%
FBW7 act = human FBW7 E3 ligase activation, primary screen. Q969H0. AlphaScreen FBW7–phospho-cyclin E peptide binding, activator screen. normalized activity (activation), % at 26.1 µM. actives 0.13% (n = 650,000); in the data active = normalized activity above about 1.9%;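 note: purified mutant Fbw7 with reduced substrate affinity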
MITF primary = inhibitors of human MITF | actives 0.91% (n = 650,000) | AlphaScreen MITF homodimerization, bead proximity signal | inhibition, % at 2.6 µM | O75030; in the data active = inhibition above about 50%
GPR151 ag = human GPR151 activation | Q8TDV0 | PathHunter beta-arrestin GPR151 cells, luminescence | activation, % at 11.2 µM | actives 1% (n = 650,000); in the data active = activation above about 4.9%
GPR151 conf act = confirmation of human GPR151 activators. GPR151 PathHunter beta-arrestin cells, luminescence, 90 min; % of EA-reagent control over plate median. 6,700 tested, under 10 active. AID 1508609. shares compounds with GPR151 ag. activation, % at 11.2 µM;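 active = mean percent activation across replicates above the confirmation screen cutoff of 4.91%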
GPR119 ag = activates human GPR119 in a GPR151 counter-screen; shares compounds with GPR151 ag; GPR119 PathHunter beta-arrestin cells, luminescence, 90 min; 0 = compound-well median, 100 = enzyme-acceptor control; activation, % at 11.2 µM; actives 0.3% (n = 6,700); AID 1508611;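 active = mean percent activation in the counterscreen above 29.09%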;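 note: counterscreen on off-target GPR119 to flag nonselective hits from the GPR151 activator screen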
Target sequence (Q8TDV5 whole entry, looked up): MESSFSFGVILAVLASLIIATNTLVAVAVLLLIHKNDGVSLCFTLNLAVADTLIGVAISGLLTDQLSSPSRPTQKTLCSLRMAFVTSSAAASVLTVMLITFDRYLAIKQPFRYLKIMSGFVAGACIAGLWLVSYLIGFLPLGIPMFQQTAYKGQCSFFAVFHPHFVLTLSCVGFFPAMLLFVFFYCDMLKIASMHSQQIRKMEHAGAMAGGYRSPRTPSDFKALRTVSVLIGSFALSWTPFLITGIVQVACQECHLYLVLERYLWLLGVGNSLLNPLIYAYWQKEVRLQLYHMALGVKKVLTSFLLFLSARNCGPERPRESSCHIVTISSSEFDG
Large screens that a line does not name were inactive (follow-up assays come after a bar, where shown); ! = not active in a repeat. This is a sample that favours compounds with a hit; in the whole collection about 3.5% have one here.

CC1(C)Cc2ccccc2/C(=C/C(=O)C(=O)NCc2ccccc2)N1	GPR151 ag 6.6 | GPR151 conf act inactive | GPR119 ag inactive
CSc1nc(C)cc(OCCNC(=O)COc2ccc(Cl)cc2C)n1	none
COc1cccc(C(=O)OCc2cccc([N+](=O)[O-])c2)c1	GPR151 ag 6.9 | GPR151 conf act inactive | GPR119 ag inactive
Nc1nc(SCc2ccc(F)cc2)nn1CC(=O)Nc1ccccc1F	GPR151 ag 6.3 | GPR151 conf act inactive | GPR119 ag inactive
S=C(NCc1ccco1)N1CCN(Cc2ccccc2)CC1	none
CCn1ncc(CN(C)C(=O)NC23CC4CC(CC(C4)C2)C3)c1C	none
N#Cc1ccccc1CN1CCC(Oc2cccc(-c3cccnc3)c2)CC1	GPR151 ag 5.2 | GPR151 conf act inactive | GPR119 ag inactive
Cc1cc(C)c(C#N)c(SC/C=C/c2ccccc2)n1	GPR151 ag 7.0 | GPR151 conf act inactive | GPR119 ag inactive
Cc1ccc(N2C(c3ccc(N(C)C)cc3)C(=O)C2N2C(=O)c3ccccc3C2=O)cc1 (stereo not given)	GPR151 ag 8.4 | GPR151 conf act inactive | GPR119 ag inactive
O=C1c2cccnc2C(=O)N1CCc1ccc(S(=O)(=O)Nc2cccc(Cl)c2)cc1	none
CCc1ccccc1NS(=O)(=O)c1ccc2c(c1)OCCN2C	none
Ic1ccc(-c2cn3c(n2)sc2ccccc23)cc1	none
Cc1cc(C)nc(N2CCN(C(=O)CCC(=O)NN3CCOCC3)CC2)n1	none
COc1ccc(CNC(=O)C(=O)NC(C)c2ccccc2)cc1 (stereo not given)	none
COc1ccc(OCc2nc(C#N)c(NCCc3ccc(OC)c(OC)c3)o2)cc1	none
CCCOc1ccc([N+](=O)[O-])cc1C=C1C(=O)NC(=S)NC1=O	GPR151 ag 5.1 | GPR151 conf act inactive | GPR119 ag inactive
O=C(Cc1ccc(F)cc1)Nc1c2c(nn1-c1ccc(F)cc1)CS(=O)(=O)C2	GPR151 ag 5.3 | GPR151 conf act inactive | GPR119 ag inactive
CC(C)CC(=O)N1CCN(C(=O)c2cccs2)CC1	none
CCCCOc1ccc(/C=c2\sc3nc(-c4ccncc4)nn3c2=O)cc1	GPR151 ag 5.1 | GPR151 conf act inactive | GPR119 ag inactive
COc1ccccc1NC(=O)c1ccc(NC(=O)COC(=O)c2ccc(O)cc2)cc1	GPR151 ag 5.4 | GPR151 conf act inactive | GPR119 ag inactive
CCc1ccccc1NC(=O)CCC(=O)OCC(=O)c1ccc(C)cc1	none
C[C@H]1C[C@@H]2[C@H]([C@@H](O)C[C@@]3(C)[C@H]2CC[C@]3(O)C(=O)CO)[C@@]2(C)C=CC(=O)C=C12	GPR151 ag 6.9! (no result: TEAD-YAP inh) | GPR151 conf act inactive | GPR119 ag inactive
O=C(COc1ccccc1)Nc1nnc(-c2ccccc2)o1	GPR151 ag 6.0 | GPR151 conf act inactive | GPR119 ag inactive
Cc1ccc(NC(=O)N2CCC(C(=O)NCCC3=CCCCC3)CC2)cc1	GPR151 ag 5.0 | GPR151 conf act inactive | GPR119 ag inactive
CCc1ccccc1NC(=O)CCC(=O)OCC(=O)c1ccc(Cl)cc1	GPR151 ag 8.7 | GPR151 conf act inactive | GPR119 ag inactive
OCC1(Cc2cccc(Cl)c2)CCCN(Cc2ccccn2)C1 (stereo not given)	none
O=C(NC1CC1)c1cnc(N2CCN(c3ccccn3)CC2)s1	GPR151 ag 5.0 | GPR151 conf act inactive | GPR119 ag inactive
COC(=O)c1cccc(NC(=O)/C(=C\c2ccco2)NC(=O)c2ccco2)c1	GPR151 ag 5.5 | GPR151 conf act inactive | GPR119 ag inactive
COc1ccc(OC)c(C2C(C(N)=O)=C(C)Nc3nc(CCCO)nn32)c1 (stereo not given)	GPR151 ag 7.7 | GPR151 conf act inactive | GPR119 ag inactive
Cc1cc(-c2ccccc2)n(-c2cc(Nc3ccccc3)ncn2)n1	GPR151 ag 5.1 | GPR151 conf act inactive | GPR119 ag inactive
C=CCOc1ccccc1/C=N/NC(=O)c1cccc(I)c1	GPR151 ag 11 | GPR151 conf act inactive | GPR119 ag inactive
Cc1[nH]c(C(=O)OCC(=O)c2cc(C)n(C)c2C)c(C)c1C(C)O (stereo not given)	GPR151 ag 5.2 | GPR151 conf act inactive | GPR119 ag inactive
O=C(O)C1CCCCC1C(=O)NCc1ccco1 (stereo not given)	none
Cc1c(CN2CCC3(CC2)NC(=O)c2ccccc2O3)cnn1C	none
CCCNC(=O)c1ccc2nc(N3CCc4ccccc4C3)sc2c1	none
COC(=O)C1=C(C)N(Cc2ccccc2)C(=O)N[C@H]1c1cccc(C(F)(F)F)c1	GPR151 ag 8.6 (no result: TEAD-YAP inh) | GPR151 conf act inactive | GPR119 ag inactive
CCCN(CCC)S(=O)(=O)c1ccc(C(=O)Nc2nc3c(OC)cccc3s2)cc1	GPR151 ag 6.6 | GPR151 conf act inactive | GPR119 ag inactive
Cc1ccc(NC(=O)CCc2nnc3ccc(N4CCC(C)CC4)nn23)cc1	GPR151 ag 5.0 | GPR151 conf act inactive | GPR119 ag inactive
COc1ccc(C(=O)N2CCNC(=O)C2CC(=O)Nc2ccc(C)c(C)c2)cc1 (stereo not given)	GPR151 ag 5.6 | GPR151 conf act inactive | GPR119 ag inactive
CCOC(=O)c1ccc(Nc2nc3ccccc3n3nnnc23)cc1	none
CCOc1ccc(NC(=O)CSc2nc(NCCc3ccccc3)c3ccccc3n2)cc1	GPR151 ag 6.0 | GPR151 conf act inactive | GPR119 ag inactive
Cc1ccc(C(=O)N/N=C/c2ccc3c(c2)OCO3)cc1	none
COCCNC(=O)c1cc2c(n(-c3ccc(C)cc3)c1=O)CC(C)(C)CC2=O	none
CC(C)(C)CNc1cc(N2CCN(S(C)(=O)=O)CC2)ccc1[N+](=O)[O-]	none
CC(Oc1ccc(Br)cc1)C(=O)Nc1cccc([N+](=O)[O-])c1 (stereo not given)	GPR151 ag 6.1 | GPR151 conf act inactive | GPR119 ag inactive
COc1ccc(-c2csc(=Nc3ccccc3)n2CCCO)cc1OC	none
COc1cc(/C=C2\N=C(c3ccc(C)cc3)OC2=O)ccc1OCc1ccccc1Cl	none
Cc1ccc(C2=N/C(=C/c3cc(Br)cs3)C(=O)O2)cc1[N+](=O)[O-]	GPR151 ag 5.1 | GPR151 conf act inactive | GPR119 ag inactive
O=C(CCCCCn1c(=S)[nH]c2cc3c(cc2c1=O)OCO3)NCc1cccnc1	GPR151 ag 5.9 | GPR151 conf act inactive | GPR119 ag inactive
Nc1nc(CC23CC4CC(CC(C4)C2)C3)cs1	none
